About 83,000 compounds went through this panel and 20% of them were active in at least one assay; those are over-represented in the sample as a whole.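 Plates (96-well) were seeded with cells, treated with compound at one concentration, and incubated for 48 hours before percent growth was determined.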 Activity calls are given as the source filed them.
Tested on: OVCAR-4 ovarian
Assay: NCI-60 one-dose screen, 48 h (100 = growth as untreated, 0 = no growth, -100 = all killed)
Details: 10 µM unless noted
Experimental: Growth inhibition of the OVCAR-4 human tumor cell line is measured as a screen for anti-cancer activity. Cells are grown in 96 well plates and exposed to the test compound for 48 hours. Compounds are tested at a single concentration, which is 10^-5 M for most compounds. The reported endpoint is percent growth (GI% or GIPRCNT), where numbers from 0 - 100% represent growth inhibition, and numbers from -100% - 0 represent cell death. For example, a value of 40 represents 60% growth inhibition. A value of 0 means no net growth occurred over the course of the experiment. A value of -40 indicates 40% of cells at the beginning of the experiment died by the end of the experiment. A value of -100 means all cells are dead at the end of the experiment.
NCI-60 Human Tumor Cell Lines Screen was performed using the standard one-dose NCI protocol, which is described in more detail at https://dtp.cancer.gov/discovery_development/nci-60/default.htm.
Compounds with GIPRCNT values below 10 were considered active. Activity score was based on GIPRCNT using the following formula: […]
Score is 0 for GIPRCNT values of 100 or above, 50 for GIPRCNT values of 0, and 100 for GIPRCNT values of -100.

SMILES	growth
Cn1c(=O)c2c(nc(Br)n2CCC(=O)Nc2ccc(F)cc2)n(C)c1=O	114% (inactive)
CC1(C)OC(=O)C(=Cc2ccccc2Br)C(=O)O1	102% (inactive)
O=C1C[C@@H]2/C(=C(O)\C=C\c3ccccc3)C(=O)C=C[C@@H]2O1	37.5% (inactive)
COc1cc(C2C=C(c3ccc(C)cc3)Nc3nc(SC)[nH]c(=O)c32)ccc1Oc1ccnc2cc(Cl)ccc12 (stereo not given)	86.3% (inactive)
Cc1cccc(Cl)c1NC(=O)c1ccc2nc(NC(=O)NC3CC(C)(C)NC(C)(C)C3)sc2c1	95.3% (inactive)
O=C(Oc1ccc[nH]c1=O)c1cccc(Cl)c1	54.6% (inactive)
Cc1cc(NC(=O)c2ccc(N)cc2)ccc1N=Nc1ccc2c(O)c(N=Nc3ccc(Cl)c(S(=O)(=O)O)c3)c(S(=O)(=O)O)cc2c1	106% (inactive)
CCOC(=O)C(C(C)=O)c1nc2sc3cc(Cl)ccc3n2c(=N)c1C#N (stereo not given)	77.9% (inactive)
CCOC(=O)C1C(=O)OC2CCCCC21 (stereo not given)	102% (inactive)
O=C(COC(=O)[C@H](C[Se][Se]C[C@H](NC(=O)c1ccc(Br)cc1F)C(=O)OCC(=O)c1ccc(F)cc1)NC(=O)c1ccc(Br)cc1F)c1ccc(F)cc1	-95.7% (active)
CCOC(=O)c1c(C)nc(C)c(C(=O)OCC)c1-c1cccnc1	97.8% (inactive)
COc1ccc(-c2nc3sccn3c2-c2ccnc(S(C)(=O)=O)n2)cc1	80.4% (inactive)
CCCCCCCCCCSc1ncnc2nc[nH]c12	61.3% (inactive)
CC1=NN(c2ccccc2Cl)C(=O)/C1=C\c1cn(S(=O)(=O)c2ccc(C)cc2)c2ccccc12	103% (inactive)
O=C(/C=C/c1cccnc1)NCCCCC1CCCN(C(=O)c2ccccc2)C1 (stereo not given)	89.2% (inactive)
CC12CCCCC1C(C(N)=O)C(=O)O2 (stereo not given)	101% (inactive)
c1ccc(-c2nnc(Nc3nnc(-c4ccccc4)s3)s2)cc1	101% (inactive)
Cc1cc2c(cc1[N+](=O)[O-])NC(CNC(C)C)CC2 (stereo not given)	95.1% (inactive)
COc1ccc2c(c1)[nH]c(=O)c1c3cc(OC)c(OC)cc3cn21	44.2% (inactive)
O=C(CN1CCCCC1)Sc1nnc2sc3ccccc3n12	105% (inactive)

SMILES	growth
Cc1nn(-c2ccc(Cl)cc2)c2nc3c(nc12)c(=O)oc1ccccc13	113% (inactive)
COc1ccc(-c2cnnn2-c2cc(OC)c3c(c2)OCO3)cc1	64.7% (inactive)
Oc1[nH]c2ccc(Cl)cc2c1/C=c1/ccc2c(c1)N=C(c1ccc(C(F)(F)F)cc1)N=2	59.5% (inactive)
O=C(c1ccccc1)c1ccco1	99.4% (inactive)
COc1ccc(Nc2ccnc(NCCCNc3ccnc4cc(Cl)ccc34)n2)cc1	11.8% (inactive)
CO[C@H]1/C=C/O[C@@]2(C)Oc3c(C)c(O)c4c(O)c(c(/C=N/N5CCN(C)CC5)c(O)c4c3C2=O)NC(=O)/C(C)=C\C=C\C(C)[C@H](O)[C@@H](C)[C@@H](O)[C@@H](C)[C@@H](OC(C)=O)[C@@H]1C (stereo not given in full)	103% (inactive)
COc1cc(NC(=O)c2cc3ccccc3cc2O)c(OC)cc1Cl	38.4% (inactive)
CN(C)c1nc(-c2ccco2)n2nc(-c3ccco3)cc2n1	80.1% (inactive)
Cc1cc(NC(=O)Nc2cccc3ccccc23)no1	103% (inactive)
COc1ccc(/C=C(\C#N)c2ccccc2)cc1	85.9% (inactive)
COC(=O)CCC1=C(CC(=O)OC)C(C)=N/C1=C\c1[nH]c(-c2ccc[nH]2)cc1OC	27.4% (inactive)
COc1ccccc1[C@H]1c2[nH]c3ccccc3c2C[C@H]2C(=O)N(CCCCCCC(=O)NO)CC(=O)N12	58.1% (inactive)
CCCOc1ccc2c(c1)CC[C@@H]1[C@@H]2CC[C@@]2(C)[C@H]1CC[C@]2(C)O	81% (inactive)
Nc1nc(SCc2ccccc2Cl)c(-c2ccccc2)c(SCc2ccccc2Cl)n1	95.8% (inactive)
NCCCc1nnc(CCC(=O)c2nc3ccccc3[nH]2)o1	104% (inactive)
COC1=CC(c2ccc[nH]2)=N/C1=C\c1[nH]c(C)c(C(=O)CCC(=O)Oc2ccc3c(c2)CCC2C3CC[C@]3(C)C(=O)CC[C@@H]23)c1C (stereo not given in full)	67.7% (inactive)
O=C1C2C3C=CC(O3)C2C(=O)N1Nc1ccccc1 (stereo not given)	102% (inactive)
Clc1nc(Cl)c2ncn(-c3ccccc3)c2n1	68.9% (inactive)
N#Cc1cnc2cc(OC[C@H](O)CO)c(NC(=O)CC3CSSC3)cc2c1Nc1ccc(OCc2cccc(F)c2)c(Cl)c1	-62.9% (active)
CCOC(=O)c1cc(-c2cccnc2)nc2c(Cl)cc(Cl)cc12	89.9% (inactive)

— PubChem BioAssay (NCI)
